For assay [1], the target named is Sphingosine kinase 1 (Homo sapiens) (UniProt Q9NYA1). Conditions: at 1 µM.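 Further: mean SPHK1 inhibition value reported from the GSK PKIS kinase panel screen.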
For assay [2], the target named is T1, Sphingosine kinase 2 (Homo sapiens) (UniProt Q9NRA0).
T1 sequence (whole entry): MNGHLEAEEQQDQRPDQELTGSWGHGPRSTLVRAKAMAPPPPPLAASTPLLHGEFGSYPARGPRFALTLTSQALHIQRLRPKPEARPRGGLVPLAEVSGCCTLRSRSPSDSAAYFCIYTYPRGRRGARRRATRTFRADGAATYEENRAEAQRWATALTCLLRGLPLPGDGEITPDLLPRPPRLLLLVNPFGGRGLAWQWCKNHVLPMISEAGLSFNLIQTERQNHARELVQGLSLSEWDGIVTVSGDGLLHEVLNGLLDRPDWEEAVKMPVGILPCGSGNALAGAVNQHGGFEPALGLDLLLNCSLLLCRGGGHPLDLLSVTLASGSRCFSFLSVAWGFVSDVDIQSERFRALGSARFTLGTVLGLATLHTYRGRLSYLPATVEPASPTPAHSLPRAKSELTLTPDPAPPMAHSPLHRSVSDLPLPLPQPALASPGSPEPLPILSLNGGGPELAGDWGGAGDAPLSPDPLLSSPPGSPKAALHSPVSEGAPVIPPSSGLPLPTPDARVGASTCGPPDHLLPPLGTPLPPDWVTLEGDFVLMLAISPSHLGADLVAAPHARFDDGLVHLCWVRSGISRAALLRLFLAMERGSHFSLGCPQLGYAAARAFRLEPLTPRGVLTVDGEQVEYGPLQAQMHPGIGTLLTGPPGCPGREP
As to conditions: at 0.1 µM.

Assay [3] has as its target T1, Sphingosine kinase 2 (Homo sapiens). Conditions: at 1 µM.
The target of assay [4] is Casein kinase II subunit alpha (Homo sapiens) (UniProt P68400). As to conditions: at 0.1 µM.
Sequence of Casein kinase II subunit alpha (Homo sapiens) (P68400 whole entry, looked up): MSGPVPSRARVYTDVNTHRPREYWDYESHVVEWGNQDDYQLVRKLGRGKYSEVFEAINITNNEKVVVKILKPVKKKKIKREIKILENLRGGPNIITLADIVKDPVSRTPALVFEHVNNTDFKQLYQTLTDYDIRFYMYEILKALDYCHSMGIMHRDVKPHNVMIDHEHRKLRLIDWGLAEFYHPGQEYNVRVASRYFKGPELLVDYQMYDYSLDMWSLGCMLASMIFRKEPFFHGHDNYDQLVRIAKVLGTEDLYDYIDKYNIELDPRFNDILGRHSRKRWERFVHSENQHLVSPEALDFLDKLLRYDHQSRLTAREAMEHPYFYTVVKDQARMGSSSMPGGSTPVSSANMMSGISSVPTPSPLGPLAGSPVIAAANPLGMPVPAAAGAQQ
Assay [5] has the same target. As to conditions: at 1 µM.
Assay [6] has as its target T2, Inhibitor of nuclear factor kappa-B kinase subunit alpha (Homo sapiens) (UniProt O15111).
T2 sequence (whole entry): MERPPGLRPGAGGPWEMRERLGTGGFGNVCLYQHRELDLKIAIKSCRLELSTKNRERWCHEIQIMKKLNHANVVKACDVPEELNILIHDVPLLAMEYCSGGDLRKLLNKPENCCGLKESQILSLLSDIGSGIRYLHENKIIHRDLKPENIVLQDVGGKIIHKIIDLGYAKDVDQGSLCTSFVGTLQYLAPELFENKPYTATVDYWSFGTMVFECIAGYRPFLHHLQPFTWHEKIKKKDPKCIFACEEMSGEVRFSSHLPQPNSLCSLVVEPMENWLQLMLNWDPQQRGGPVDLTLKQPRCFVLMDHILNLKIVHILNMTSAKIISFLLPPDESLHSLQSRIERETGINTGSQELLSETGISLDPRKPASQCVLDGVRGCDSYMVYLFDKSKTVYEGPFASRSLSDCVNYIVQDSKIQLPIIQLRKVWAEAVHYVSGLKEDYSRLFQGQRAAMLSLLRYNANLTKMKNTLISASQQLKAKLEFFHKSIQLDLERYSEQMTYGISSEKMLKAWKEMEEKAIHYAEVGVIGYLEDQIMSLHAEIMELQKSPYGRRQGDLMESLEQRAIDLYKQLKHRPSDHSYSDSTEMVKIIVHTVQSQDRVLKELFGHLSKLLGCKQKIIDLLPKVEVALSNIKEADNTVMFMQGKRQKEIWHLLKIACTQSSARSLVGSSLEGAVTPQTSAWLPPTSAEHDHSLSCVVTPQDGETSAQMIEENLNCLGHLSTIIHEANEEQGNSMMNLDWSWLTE
As to conditions: at 0.1 µM.

For assay [7], the target named is T2, Inhibitor of nuclear factor kappa-B kinase subunit alpha (Homo sapiens). Conditions: at 1 µM.
Assay [8] addresses T3, Inhibitor of nuclear factor kappa-B kinase subunit beta (Homo sapiens) (UniProt O14920).
T3 sequence (whole entry): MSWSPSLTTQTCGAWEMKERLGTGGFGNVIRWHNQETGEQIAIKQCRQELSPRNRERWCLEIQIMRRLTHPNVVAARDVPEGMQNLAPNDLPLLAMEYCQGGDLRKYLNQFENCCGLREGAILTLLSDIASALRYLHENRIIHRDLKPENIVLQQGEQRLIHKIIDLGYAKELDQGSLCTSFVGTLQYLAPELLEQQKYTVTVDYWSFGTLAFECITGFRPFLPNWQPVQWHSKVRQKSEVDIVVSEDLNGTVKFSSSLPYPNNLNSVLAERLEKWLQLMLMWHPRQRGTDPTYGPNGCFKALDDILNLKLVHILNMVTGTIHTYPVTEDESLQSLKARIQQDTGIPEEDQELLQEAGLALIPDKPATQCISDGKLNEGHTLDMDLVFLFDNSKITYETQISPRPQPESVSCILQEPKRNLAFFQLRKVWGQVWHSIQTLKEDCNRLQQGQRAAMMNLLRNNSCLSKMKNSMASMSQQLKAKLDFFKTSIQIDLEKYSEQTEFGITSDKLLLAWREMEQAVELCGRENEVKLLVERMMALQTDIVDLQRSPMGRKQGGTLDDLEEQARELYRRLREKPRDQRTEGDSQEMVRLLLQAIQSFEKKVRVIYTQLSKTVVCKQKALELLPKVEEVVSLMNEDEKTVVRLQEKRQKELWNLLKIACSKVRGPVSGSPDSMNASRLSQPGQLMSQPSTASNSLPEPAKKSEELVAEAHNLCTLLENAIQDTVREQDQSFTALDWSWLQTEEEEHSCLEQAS
As to conditions: at 0.1 µM.

Assay [9] addresses T3, Inhibitor of nuclear factor kappa-B kinase subunit beta (Homo sapiens). As to conditions: at 1 µM.
Assay [10] addresses T4, Inhibitor of nuclear factor kappa-B kinase subunit epsilon (Homo sapiens) (UniProt Q14164).
T4 sequence (whole entry): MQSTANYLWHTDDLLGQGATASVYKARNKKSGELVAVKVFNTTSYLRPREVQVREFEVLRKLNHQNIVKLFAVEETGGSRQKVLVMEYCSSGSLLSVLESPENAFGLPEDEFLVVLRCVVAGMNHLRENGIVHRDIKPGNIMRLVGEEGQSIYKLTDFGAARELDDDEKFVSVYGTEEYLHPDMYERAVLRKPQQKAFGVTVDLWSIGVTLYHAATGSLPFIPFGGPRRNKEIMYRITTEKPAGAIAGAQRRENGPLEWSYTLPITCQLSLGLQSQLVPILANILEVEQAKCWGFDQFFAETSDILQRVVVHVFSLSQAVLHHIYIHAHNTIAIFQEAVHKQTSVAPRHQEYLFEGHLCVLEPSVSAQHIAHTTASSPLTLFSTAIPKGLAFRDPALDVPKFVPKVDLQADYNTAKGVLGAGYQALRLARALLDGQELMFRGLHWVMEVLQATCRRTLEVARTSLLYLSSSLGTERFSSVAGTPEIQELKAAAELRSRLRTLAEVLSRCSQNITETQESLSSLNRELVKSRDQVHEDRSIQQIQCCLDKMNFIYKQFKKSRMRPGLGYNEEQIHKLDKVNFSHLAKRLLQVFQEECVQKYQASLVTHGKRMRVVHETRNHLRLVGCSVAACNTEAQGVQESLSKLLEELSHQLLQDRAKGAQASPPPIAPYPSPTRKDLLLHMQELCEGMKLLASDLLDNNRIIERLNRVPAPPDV
Conditions: at 0.1 µM.

As usually defined, the inhibition is the change of the read-out against control, counted positive when it falls.

Sequence of Sphingosine kinase 1 (Homo sapiens) (Q9NYA1 whole entry): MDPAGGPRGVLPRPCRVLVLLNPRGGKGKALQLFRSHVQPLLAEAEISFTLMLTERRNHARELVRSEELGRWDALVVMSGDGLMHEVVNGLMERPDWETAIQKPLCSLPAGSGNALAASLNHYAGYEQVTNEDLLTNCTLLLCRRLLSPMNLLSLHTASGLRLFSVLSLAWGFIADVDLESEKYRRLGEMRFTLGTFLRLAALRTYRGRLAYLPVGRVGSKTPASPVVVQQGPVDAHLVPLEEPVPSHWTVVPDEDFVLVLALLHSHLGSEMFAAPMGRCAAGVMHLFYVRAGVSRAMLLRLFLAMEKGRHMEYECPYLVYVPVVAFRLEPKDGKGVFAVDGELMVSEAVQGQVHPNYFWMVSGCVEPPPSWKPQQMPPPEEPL

On to `COc1cc2ncn(-c3cc(OCc4cccs4)c(C(N)=O)s3)c2cc1OC`, for which the inhibition in assay [1] was -0.69%; in assay [2], 0.11%; in assay [3], -0.11%; in assay [4], 5.63%; in assay [5], 20.8%; in assay [6], 3.56%. For the same compound, the inhibition in [7] came out at 4.87%; in assay [8] it was 3.09%; in [9], 6.07%; in assay [10], 7.67%.
For `COc1cc(Nc2ncc3c(C)nc(-c4cccc(C(F)(F)F)c4)n3n2)cc(OC)c1OC`, the inhibition in assay [1] is -1.99%; in assay [2], 0.44%; in assay [3] it was -3.1%; in assay [4], 9.99%; in assay [5] it was 43.1%; in assay [6], -0.47%. In addition, the inhibition came out at 4.04% in [7], 3.58% in assay [8], 3.21% in assay [9] and 10.6% in assay [10].
Take `O=C(Nc1n[nH]c2nc(-c3ccco3)ccc12)C1CC1`: the inhibition in assay [1] is -1.96%; in assay [2], 0.87%; in assay [3], -0.13%; in assay [4], 0.99%; in assay [5], -0.44%; in assay [6], 4.36%. Also, the inhibition in [7] was -0.84%; in assay [8], -0.41%; in [9], -0.38%; in [10], -0.37%.
With `COc1cc2ncn(-c3cc(OCc4ccccc4C(F)(F)F)c(C(C)=O)s3)c2cc1OC`, the inhibition is -6.56% in assay [1]; -0.29% in assay [2]; -1.72% in assay [3]; 5.99% in assay [4]; 2.45% in assay [5]; 2.23% in [6]. Besides, the inhibition was 7.97% in assay [7], 5.2% in [8], 9.05% in assay [9] and 6.32% in assay [10].
Turning to `Fc1ccc(-c2ncn(C3CCNCC3)c2-c2ccnc(Oc3ccc(Oc4ccccc4)cc3)n2)cc1`, the inhibition in assay [1] is -0.85%; in [2], -0.41%; in assay [3] it was -0.56%; in assay [4] it was 4.31%; in [5] it was 4.14%; in assay [6], 4.44%. For the same compound, the inhibition in [7] stood at 5.03%; in assay [8] it was 5.84%; in [9] it was 6.14%; in assay [10] it was 7.47%.
`NS(=O)(=O)c1ccc(N/N=C2\C(=O)Nc3ccc(C(=O)NCCCn4ccnc4)cc32)cc1`: the inhibition in assay [1] is -2.65%; in assay [2] it was 0.75%; in assay [3], -2.51%; in assay [4], 6.89%; in assay [5] it was 21%; in assay [6], 2.62%. The inhibition in assay [7] turned out to be 0.02%; in assay [8], 12.3%; in [9], 14.7%; in assay [10], 10.8%.
Consider `NS(=O)(=O)c1ccc(Nc2cc(-c3ccc(O)c(F)c3)n[nH]2)cc1`, for which the inhibition was -3.17% in assay [1]; 0% in assay [2]; 0.11% in assay [3]; 5.31% in assay [4]; 29.6% in [5]; -1.61% in [6]. The inhibition in assay [7] is 3.48%; in assay [8], -0.76%; in assay [9] it was 0.06%; in [10], -4.53%.
For the compound `CCc1ccc(Oc2nccc(-c3c(-c4ccc(F)cc4)ncn3C3CCNCC3)n2)cc1`, the inhibition in [1] was 11.5%; in assay [2] it was 1.25%; in [3], 0.72%; in [4] it was 3.17%; in assay [5], 4.14%; in assay [6], -3.32%. Also, the inhibition in assay [7] is -1.04%; in [8], 3.54%; in assay [9], 4.07%; in assay [10], 8.2%.

The values above are taken from ChEMBL document CHEMBL1961873, “Compounds: GSK PKIS; Assays: Nanosyn kinase panel” (2012).
